# Laboratory results: the antibiotic and cytotoxicity screens of Wong et al. (2023)
# The whole screen tested about 39,000 compounds, of which about 500 (1.3%) were called active. This is one part of a sample in which actives are shown more often than they occur.
# Test system: S. aureus RN4220
# Experiment: growth inhibition call (relative growth <= 0.2)
# Conditions: 50 µM
row,SMILES,growth inhibition call
1,CCCN(C)C[C@@H]1OCCCC[C@@H](C)Oc2ccc(NC(=O)Nc3ccc(C(F)(F)F)cc3)cc2C(=O)N([C@H](C)CO)C[C@H]1C,active
2,COc1cccc(S(=O)(=O)N[C@@H]2CC[C@H](CC(=O)NC3CCC3)O[C@@H]2CO)c1,inactive
3,COc1cc(Nc2nc3ccccc3nc2NS(=O)(=O)c2ccc(NC(=O)c3ccc(C)c(OC)c3)cc2)cc(OC)c1,inactive
4,NC[C@H]1O[C@H](O[C@H]2[C@H](O[C@@H]3O[C@H](CO)[C@@H](O)[C@H]3O)[C@@H](O)[C@H](N)C[C@@H]2N)[C@H](N)[C@@H](O)[C@@H]1O,inactive
5,COc1ccc2c3c(n(c2c1)C)[C@@H](CO)N(Cc1ccccc1F)C[C@]13CN(C1)C(=O)C1CCOCC1,inactive
6,C[C@@H]1CCCCO[C@H](CN(C)C(=O)NC2CCCCC2)[C@@H](C)CN([C@@H](C)CO)C(=O)c2cc(NC(=O)CCC(F)(F)F)ccc2O1,inactive
7,OCCc1ccc2c(c1)OCO2,inactive
8,O=C([O-])CCC(=O)OCC(NC(=O)C(Cl)Cl)C(O)c1ccc([N+](=O)[O-])cc1.[Na+] (stereo not drawn),inactive
9,C[C@H](CO)N1C[C@H](C)[C@@H](CN(C)Cc2ccc(C(F)(F)F)cc2)Oc2ccc(NS(C)(=O)=O)cc2C1=O,inactive
10,C[C@H]1CN([C@@H](C)CO)C(=O)c2cc(C#Cc3ccccc3F)cnc2O[C@@H]1CN(C)C(=O)C1CCOCC1,inactive
11,O=C(C[C@H]1CC[C@H]2[C@@H](COC[C@H](O)CN2C(=O)Nc2ccc(Cl)c(Cl)c2)O1)NCc1ccc(Cl)c(Cl)c1,inactive
12,C[C@@H]1CN([C@H](C)CO)C(=O)c2cc(NC(=O)Nc3cccc4ccccc34)ccc2O[C@H]1CN(C)S(=O)(=O)c1ccccc1,inactive
13,C[C@H](CO)N1C[C@H](C)[C@H](CN(C)C(=O)Nc2ccc(F)cc2)Oc2c(NC(=O)Nc3ccc(C(F)(F)F)cc3)cccc2C1=O,active
14,CCCCCCCCCC(=O)N[C@H]1[C@H](Oc2c3cc4cc2Oc2ccc(cc2Cl)[C@@H](O[C@@H]2O[C@H](CO)[C@@H](O)[C@H](O)[C@H]2NC(C)=O)[C@@H]2NC(=O)[C@H](NC(=O)[C@@H]4NC(=O)[C@H]4NC(=O)[C@@H](Cc5ccc(c(Cl)c5)O3)NC(=O)[C@@H](N)c3ccc(O)c(c3)Oc3cc(O)cc4c3)c3ccc(O)c(c3)-c3c(O[C@H]4O[C@H](CO)[C@@H](O)[C@H](O)[C@@H]4O)cc(O)cc3[C@H](C(=O)O)NC2=O)O[C@H](CO)[C@@H](O)[C@@H]1O,active
15,Clc1ccc(C(Cn2ccnc2)OCc2ccsc2Cl)c(Cl)c1 (stereo not drawn),active
16,CN(C)c1ncnc2c1ncn2[C@H]1O[C@@H](CO)[C@@H](N)[C@@H]1O,inactive
17,Cc1noc(C)c1S(=O)(=O)Nc1ccc2c(c1)C(=O)N([C@@H](C)CO)C[C@H](C)[C@@H](CN(C)C(=O)Nc1ccc3c(c1)OCO3)O2,inactive
18,C[C@H](CO)N1C[C@H](C)[C@@H](CN(C)C(=O)Nc2ccc(C(F)(F)F)cc2)OCc2cnnn2CCCC1=O,inactive
19,CC(C)NC(=O)N(C)C[C@H]1Oc2c(NS(=O)(=O)c3cn(C)cn3)cccc2C(=O)N([C@H](C)CO)C[C@@H]1C,inactive
20,C[C@@H]1CN([C@@H](C)CO)C(=O)c2cc(NC(=O)Nc3ccc(C(F)(F)F)cc3)ccc2O[C@@H]1CN(C)Cc1ccccc1,inactive
21,CC(C)NC(=O)N(C)C[C@@H]1Oc2ccc(NC(=O)Cc3ccccc3)cc2CC(=O)N([C@H](C)CO)C[C@@H]1C,inactive

row,SMILES,growth inhibition call
1,CCN(CCCc1ccccc1)CCCc1ccccc1.O=C(O)CC(O)(CC(=O)O)C(=O)O,inactive
2,COc1ccc(NC(=O)Nc2cccc3c2O[C@@H](CN(C)C(=O)Nc2ccc(C(F)(F)F)cc2)[C@@H](C)CN([C@@H](C)CO)C3=O)cc1,inactive
3,Cc1cc(C(=O)Nc2cccc3c2O[C@H](CN(C)Cc2ccc4c(c2)OCO4)[C@H](C)CN([C@@H](C)CO)C3=O)n(C)n1,inactive
4,Cc1noc(C)c1S(=O)(=O)N(C)C[C@@H]1Oc2ccc(NC(=O)C3CC3)cc2CC(=O)N([C@@H](C)CO)C[C@@H]1C,inactive
5,CCN(CC)C(=S)SSC(=S)N(CC)CC,active
6,C[C@@H]1CN([C@@H](C)CO)C(=O)Cc2cc(NS(=O)(=O)c3cn(C)cn3)ccc2O[C@H]1CN(C)Cc1ccc(C(=O)Nc2ccccc2N)cc1,inactive
7,COCC#Cc1ccc2c(c1)O[C@H](CN(C)C(=O)c1ccccc1F)[C@H](C)CN([C@H](C)CO)S2(=O)=O,inactive
8,NNC(=O)c1ccccc1O,inactive
9,COc1ccc(C#Cc2ccc3c(c2)[C@]2(C(=O)N3)[C@H](c3ccc(O)cc3)N3[C@H](c4ccccc4)[C@H](c4ccccc4)OC(=O)[C@H]3[C@@H]2C(=O)O)cc1,inactive
10,CCNC(=O)C[C@@H]1CC[C@H]2[C@@H](COC[C@H](O)CN2C(=O)Nc2c(C)noc2C)O1,inactive
11,CCN(CC)CCOc1ccc(C(=C(Cl)c2ccccc2)c2ccccc2)cc1.O=C(O)CC(O)(CC(=O)O)C(=O)O,inactive
12,Cc1ccc(NC(=O)c2ccc(CN3CC[C@H](N(C)C)C3)c(C(F)(F)F)c2)cc1Nc1nccc(-c2cncnc2)n1,inactive
13,O=C(C[C@H]1CC[C@H]2[C@@H](COC[C@@H](O)CN2C(=O)c2ccncc2)O1)NC1CCC1,inactive
14,CCCCCCCCCCCCCCCC(=O)O[C@@H]1[C@@H](O)[C@@H](O)[C@@H]([C@H](NC(=O)[C@@H]2C[C@@H](CCC)CN2C)[C@H](C)Cl)O[C@@H]1SC,inactive
15,NC[C@@H]1CCCO1,inactive
16,CO[C@@H](CN(C)C(=O)C1CCOCC1)[C@@H](C)CN(C(=O)Nc1ccc(C(F)(F)F)cc1)[C@H](C)CO,active
17,CO[C@H](CN(C)S(=O)(=O)c1cn(C)cn1)[C@@H](C)CN(C(=O)Nc1ccc(C(F)(F)F)cc1)[C@H](C)CO,active
18,COc1ccc(S(=O)(=O)N(C)C[C@@H]2OCCCC[C@@H](C)Oc3ccc(NC(=O)NC4CCCCC4)cc3C(=O)N([C@H](C)CO)C[C@H]2C)cc1,inactive
19,CCCCCc1c2c(cc(O)c1C(=O)O)OC(=O)c1c(cc(OC)cc1C(=O)CCCC)O2,active
20,C[C@H](CO)N1C[C@H](C)[C@H](CN(C)Cc2ccc(C(=O)Nc3ccccc3N)cc2)Oc2ccc(NC(=O)Cn3cnnn3)cc2C1=O,inactive
21,Cc1ccc2sc(N(CCCN(C)C)C(=O)c3ccc(S(=O)(=O)N(C)C4CCCCC4)cc3)nc2c1C,active

row,SMILES,growth inhibition call
1,Cc1cc(C)c(-c2ccc(NC(=O)[C@H](Cc3ccc(C(=O)NCCS(=O)(=O)O)cc3)c3ccc(-c4ccc(C(C)(C)C)cc4)cc3)cc2)c(C)c1,inactive
2,Cc1ccc(S(=O)(=O)N(C)C[C@H]2Oc3ccc(NC(=O)Nc4cccc5ccccc45)cc3C(=O)N([C@@H](C)CO)C[C@@H]2C)cc1,inactive
3,C=C[C@H]1CCC=C2C(=O)CCC[C@@H]21,inactive
4,C[C@H](CO)N1C[C@H](C)[C@H](CN(C)Cc2ccncc2)OCCCC[C@H](C)Oc2ccc(NC(=O)C3CCCCC3)cc2C1=O,inactive
5,CCC(=C(c1ccccc1)c1ccc(OCCN(C)C)cc1)c1ccccc1.O=C(O)CC(O)(CC(=O)O)C(=O)O,active
6,C[C@H](CO)N1C[C@H](C)[C@H](CN(C)Cc2ccc(C(=O)O)cc2)OCCCC[C@H](C)Oc2ccc(NS(=O)(=O)c3ccc(F)cc3)cc2C1=O,inactive
7,CNS(=O)(=O)c1ccc(Cl)c(C(N)=O)c1,inactive
8,CO[C@@H]1CN(C)C(=O)c2ccc(NS(=O)(=O)c3ccccc3)cc2OC[C@@H](C)N(C(=O)NC(C)C)C[C@H]1C,inactive
9,C[C@@H]1CN([C@@H](C)CO)C(=O)c2cc(NS(=O)(=O)c3ccc(Cl)cc3)ccc2O[C@@H](C)CCCCO[C@@H]1CN(C)Cc1ccccc1,inactive
10,O=C(NCC(=O)N1CC[C@H](N[C@H]2CC[C@@](O)(c3ccc(-c4ncccn4)cn3)CC2)C1)c1cccc(C(F)(F)F)c1,inactive
11,C=CCc1ccc(O)c(OC)c1,active
12,CNC[C@@H]1Oc2cc(C#CCN(C)C)ccc2S(=O)(=O)N([C@@H](C)CO)C[C@@H]1C,inactive
13,C[C@H]1CCCCO[C@H](CN(C)C(=O)Nc2ccc(F)cc2)[C@@H](C)CN([C@@H](C)CO)C(=O)c2cc(NC(=O)Nc3cccc4ccccc34)ccc2O1,inactive
14,C[C@H](N)C(=O)NCC(=O)N[C@H]1CSSC[C@@H](C(=O)O)NC(=O)[C@H](CO)NC(=O)[C@H]([C@@H](C)O)NC(=O)[C@H](Cc2ccccc2)NC(=O)[C@H]([C@@H](C)O)NC(=O)[C@H](CCCCN)NC(=O)[C@H](Cc2c[nH]c3ccccc23)NC(=O)[C@H](Cc2ccccc2)NC(=O)[C@H](Cc2ccccc2)NC(=O)[C@H](CC(N)=O)NC(=O)[C@H](CCCCN)NC1=O,inactive
15,C=C[C@](C)(O)CC/C=C(\C)C(=O)O[C@@H]1[C@@H](O[C@@](C)(C=C)CC/C=C(\C)C(=O)O[C@H]2C[C@@]3(C(=O)O[C@H]4OC[C@@H](O[C@H]5O[C@@H](CO)[C@@H](O)[C@@H](O[C@H]6O[C@@H](CO)[C@@H](O[C@H]7O[C@@H](CO)[C@@H](O)[C@@H](O)[C@@H]7O)[C@@H](O)[C@@H]6O)[C@@H]5O)[C@@H](O)[C@@H]4O)[C@@H](O)C[C@@]4(C)C(=CC[C@H]5[C@@]6(C)CC[C@@H](O[C@H]7O[C@@H](CO)[C@@H](O[C@H]8O[C@@H](CO)[C@@H](O)[C@@H](O[C@H]9OC[C@@H](O)[C@@H](O)[C@@H]9O)[C@@H]8O)[C@@H](O)[C@@H]7O)C(C)(C)[C@@H]6CC[C@@]54C)[C@@H]3CC2(C)C)OC[C@@H](O)[C@H]1O,inactive
16,O=C(C[C@H]1CC[C@H]2[C@@H](COC[C@H](O)CN2C(=O)Nc2cccc(F)c2)O1)NCCCN1CCOCC1,inactive
17,C[C@@H]1CN([C@H](C)CO)C(=O)c2cccc(NC(=O)c3cnccn3)c2O[C@@H]1CN(C)S(=O)(=O)c1ccc(F)cc1,inactive
18,COc1ccc(cc1)CN1CC[C@]2(CC1)CN([C@H](CO)c1[nH]c3cc(ccc3c12)OC)C(=O)Nc1ccc(cc1)F,inactive
19,N[C@@H](C(=O)N[C@@H]1C(=O)N2C(C(=O)O)=C(Cl)CS[C@H]12)c1ccccc1,active
20,C[C@H](CO)N1C[C@H](C)[C@@H](CN(C)Cc2ccc(F)cc2)Oc2ncc(C#Cc3cccnc3)cc2C1=O,inactive
21,C[C@@H]1CCCCO[C@H](CN(C)CC2CCCCC2)[C@H](C)CN([C@@H](C)CO)C(=O)c2cc(NC(=O)Nc3ccc(C(F)(F)F)cc3)ccc2O1,inactive
